Screening data: PubChem BioAssay, National Center for Advancing Translational Sciences (NCATS)
D1 PAM: Potentiators of Human D1 Dopamine Receptor: qHTS; D(1A) dopamine receptor (Homo sapiens), P21728; HEK293 TREx D1 cells, calcium flux, dopamine EC20 potentiation; potentiation, % at 10 µM; 360,000 tested, 0.036% active; AID 504651, 2011; in the data active = potentiation above about 30%
D1 ag: Allosteric Agonists of the Human D1 Dopamine Receptor: qHTS; D(1A) dopamine receptor (Homo sapiens), P21728; HEK293 T-REx D1 cells, calcium flux, agonist mode; activation, % at 2 µM; 360,000 tested, 1% active; AID 504660, 2011
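Agonism was scored from calcium flux recorded over 180 s (1 read/s) after pintool compound addition, following a 10-cycle baseline. Cells were inducible force-coupled HEK293 TREx D1, plated overnight at 30 C and loaded with no-wash calcium dye.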
TRHR PAM: qHTS for Small Molecule Agonists and Allosteric Enhancers of Human TRH Receptor: Primary Screen for Enhancers; enhancement, % at 2 µM; TRHR cells, fluo-8 calcium fluorescence, EC20 TRH enhancement; 360,000 tested, 0.66% active; Thyrotropin-releasing hormone receptor (Homo sapiens), P34981; in the data active = enhancement above about 30%
Target sequence (P34981 whole entry, looked up): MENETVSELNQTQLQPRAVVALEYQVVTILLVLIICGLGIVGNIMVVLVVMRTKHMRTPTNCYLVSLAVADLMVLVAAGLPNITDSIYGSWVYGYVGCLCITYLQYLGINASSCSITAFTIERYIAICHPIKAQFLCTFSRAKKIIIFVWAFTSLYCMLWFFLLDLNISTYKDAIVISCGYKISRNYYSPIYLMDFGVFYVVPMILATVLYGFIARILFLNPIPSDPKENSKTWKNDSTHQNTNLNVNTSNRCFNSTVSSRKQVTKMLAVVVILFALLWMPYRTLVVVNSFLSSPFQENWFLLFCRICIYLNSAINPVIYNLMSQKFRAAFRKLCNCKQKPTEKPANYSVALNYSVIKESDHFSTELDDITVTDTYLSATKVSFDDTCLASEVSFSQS
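TRHR-expressing cells loaded with fluo-8 calcium dye were read kinetically (ex 480/em 530) during compound addition, then stimulated with an EC20 of TRH (10 nM final). Enhancement of the Gq-mediated intracellular calcium response was scored.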
D1 antag: Antagonist of Human D 1 Dopamine Receptor: qHTS. 360,000 tested, 3.2% active. activity change, negative = inhibition, % at 10 µM. HEK293 TREx D1 cells, calcium flux, dopamine EC80; active compounds read low; in the data active = activity change below about -30%
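Calcium flux readout: force-coupled, inducible Hek293 Trex D1 line, cells induced overnight at 30 C with tetracycline, dye-loaded 30–90 min at RT. Antagonism scored against EC80 dopamine challenge given 180 s after compound.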
TRHR ag: qHTS for Small Molecule Agonists and Allosteric Enhancers of Human TRH Receptor: Primary Screen for Agonists; Thyrotropin-releasing hormone receptor (Homo sapiens), P34981; TRHR cells, calcium flux fluo-8, FDSS agonist mode; activation, % at 2 µM; 360,000 tested, 0.18% active
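Read-out: compound-evoked intracellular calcium rise in TRHR cells, fluo-8 dye, kinetic FDSS fluorescence at 1 s/cycle following a 10-cycle baseline. Cells cultured overnight before dye loading (30 min–1.5 h, RT).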
Large screens that a line does not name were inactive. An excerpt weighted towards active compounds, which were near 4.6% of everything screened. Cut-off read from the data, not from the text of the source, unless noted: active = activation above about 30%; inactive = the rest.

Cc1cccc(-c2c3c(=O)n(C)c(=O)n(C)c3cn2-c2cc(N)c(Cl)cc2Cl)c1	none
CC(Sc1nnc(-c2cccnc2)n1-c1ccccc1F)C(=O)N1CCCc2ccccc21 (stereo not drawn)	TRHR PAM 37.0
CC(C)[C@H](NC(=O)c1ccccc1F)C(=O)NCc1ccc(S(N)(=O)=O)cc1	none
Clc1ccc(CNc2ccc(CNc3ncn[nH]3)cc2)c(Cl)c1	D1 antag -46
COc1ccc(CNC(=O)C(c2ccco2)N(Cc2cccs2)C(=O)Cc2cccs2)cc1 (stereo not drawn)	none
O=C(Nc1ccncc1)c1ccc2ccccc2c1	D1 antag -37.8
CCOc1ccc(CCNC(=O)c2cc3c(=O)n(CC)c4ccccc4c3s2)cc1OCC	none
CC1CCC2C(=O)N(c3ccc(Cc4ccncc4)cc3)C(=O)C2C1 (stereo not drawn)	D1 antag -30
O=C(CCCN1CCC(O)(c2ccc(Br)cc2)CC1)c1ccc(F)cc1	D1 ag 70.4, D1 antag -87.4
CSc1cccc(NC(=S)N(CCC(C)C)C(C)c2ccncc2)c1 (stereo not drawn)	D1 antag -34
COc1ccc(NC(=O)c2nc(S(C)(=O)=O)ncc2N(Cc2ccc(C)cc2)Cc2ccco2)cc1Cl	none
CC(C)CCn1c(N2CCCC2)nc2c1c(=O)[nH]c(=O)n2C	D1 antag -38
O=C(CCCN1CCC(O)(c2cccc(C(F)(F)F)c2)CC1)c1ccc(F)cc1	D1 ag 61.3
O=C(CCS(=O)(=O)c1cc2c(cc1Cl)NC(=O)CO2)NCc1ccc(Cl)cc1	none
O=c1cc2nc(-c3ccccc3F)nc(SCc3ccc(Br)cc3)n2[nH]1	none
CCc1ccc(Nc2nnc(SCC(=O)N(C)C3CCS(=O)(=O)C3)s2)cc1 (stereo not drawn)	D1 antag -70
CSC1=NCCN1C(=O)Cc1ccc(Cl)cc1	none (no result: D1 PAM)
Cc1ccc(-c2cc(-c3c(C)nn(C)c(=O)c3N)[nH]n2)cc1	none
O=C1C2CCCCN2C(=O)N1CCCCN1CCN(c2cccc(Cl)c2)CC1 (stereo not drawn)	TRHR PAM 31.8, D1 antag -39.4
O=S(=O)(NCC(c1ccco1)N1CCN(c2ccccc2)CC1)c1ccccc1 (stereo not drawn)	none (no result: D1 antag)
O=C(Cn1c(=O)n(-c2ccccc2Cl)c(=O)c2sc3ccccc3c21)NC1CCCCC1	D1 ag 39
O=C1C2CCCN2C(=O)N1CCCCN1CCN(c2ccc(F)cc2)CC1 (stereo not drawn)	D1 antag -34
COc1cccc(-c2nc(SCC(=O)NCC3CCCO3)c(-c3ccc(C)cc3)[nH]2)c1 (stereo not drawn)	none
Nc1ccc(Oc2ccc(F)cc2)nc1	TRHR PAM 34
CCN1C(c2ccc(F)cc2)=CS/C1=C(\C#N)c1nnc2n1-c1ccccc1SC2	D1 antag -35.4
CC(C)(C)c1cc(/C=N/NC(=O)Cc2nc3ccccc3[nH]2)cc(C(C)(C)C)c1O	D1 antag -35
Cc1ccc(-n2nnnc2SCC(=O)Nc2ccc(N3CCN(C)CC3)cc2)c(C)c1	D1 antag -60
Cc1cc2ccccc2n1CCNC(=O)c1ccccc1	D1 ag 43
Cc1ccc(C)c(N2CCN(C(=O)C3CCCN(S(=O)(=O)c4ccc5c(c4)oc(=O)n5C)C3)CC2)c1 (stereo not drawn)	none
CCC(C)NC(=O)COC(=O)Cc1sc(N)nc1-c1ccc(C)cc1 (stereo not drawn)	D1 antag -59.5
